This note sets out measurements from PMC7862700, “An all-to-all approach to the identification of sequence-specific readers for epigenetic DNA modifications on cytosine”.

Common to all, as to assay: DAPPL (digital affinity profiling via proximity ligation, sequencing); 10 mM Tris-HCl pH 7.5, 50 mM NaCl, 1 mM DTT, 4% glycerol, room temperature, 30 min; GST-TFs on glutathione beads, 16-mer random dsDNA library, 0.1% formaldehyde crosslink after washing; high values mean tight binding
The target in one assay is T1, FEV (Homo sapiens, UniProt Q99581 1-238).
T1 sequence: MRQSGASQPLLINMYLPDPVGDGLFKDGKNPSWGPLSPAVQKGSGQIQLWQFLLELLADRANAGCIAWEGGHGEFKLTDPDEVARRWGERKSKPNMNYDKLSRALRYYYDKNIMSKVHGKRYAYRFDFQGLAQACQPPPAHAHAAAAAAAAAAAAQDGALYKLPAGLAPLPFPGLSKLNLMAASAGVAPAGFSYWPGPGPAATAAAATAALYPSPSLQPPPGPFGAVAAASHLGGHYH
The note with it: protein: recombinant; tags: N-terminal GST; dsDNA, one strand shown. The method, boiled down: (§1)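 Sequencing on an Illumina NextSeq500 followed washing, crosslinking with 0.1% formaldehyde, proximity ligation (BsaI/T4 ligase, 1 h, 37 °C) and PCR amplification of pools that had been incubated for 30 min at room temperature with 200 nmole of a random double-stranded 16-mer DNA library in Tris/NaCl/DTT/glycerol buffer. Each pool held DNA-barcoded human transcription factors, expressed in yeast as GST fusions and captured on glutathione beads, plus a tag-only sample. Binding signal is a hexamer's read frequency for a factor divided by its frequency in the tag-only sample.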

In a further assay the target is ETV5 (Homo sapiens, UniProt P41161 1-510). The note with it: protein: recombinant; tags: N-terminal GST; dsDNA, one strand shown. An outline of the steps:
as §1

A further assay addresses HSF1 (Homo sapiens, UniProt Q00613 1-529). Conditions: protein: recombinant; tags: N-terminal GST; chain copies: 3; dsDNA, one strand shown. An outline of the steps: as §1
The next assay deals with T2, SPIC (Homo sapiens, UniProt Q8N5J4 1-248).
T2 sequence: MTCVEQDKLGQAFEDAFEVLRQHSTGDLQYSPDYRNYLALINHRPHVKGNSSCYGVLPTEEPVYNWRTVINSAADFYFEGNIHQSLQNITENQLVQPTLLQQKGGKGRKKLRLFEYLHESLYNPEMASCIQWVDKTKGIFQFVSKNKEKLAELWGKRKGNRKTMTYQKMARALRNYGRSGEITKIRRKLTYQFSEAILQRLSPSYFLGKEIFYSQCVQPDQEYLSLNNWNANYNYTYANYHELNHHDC
The note with it: protein: recombinant; tags: N-terminal GST; dsDNA, one strand shown. The method, boiled down:
as §1

Another assay has as its target ELF4 (Homo sapiens, UniProt Q99607 1-663). The note with it: protein: recombinant; tags: N-terminal GST; dsDNA, one strand shown. The method, boiled down:
as §1

For another assay, the target named is T3, ELK4 (Homo sapiens, UniProt P28324-2 1-405).
T3 sequence: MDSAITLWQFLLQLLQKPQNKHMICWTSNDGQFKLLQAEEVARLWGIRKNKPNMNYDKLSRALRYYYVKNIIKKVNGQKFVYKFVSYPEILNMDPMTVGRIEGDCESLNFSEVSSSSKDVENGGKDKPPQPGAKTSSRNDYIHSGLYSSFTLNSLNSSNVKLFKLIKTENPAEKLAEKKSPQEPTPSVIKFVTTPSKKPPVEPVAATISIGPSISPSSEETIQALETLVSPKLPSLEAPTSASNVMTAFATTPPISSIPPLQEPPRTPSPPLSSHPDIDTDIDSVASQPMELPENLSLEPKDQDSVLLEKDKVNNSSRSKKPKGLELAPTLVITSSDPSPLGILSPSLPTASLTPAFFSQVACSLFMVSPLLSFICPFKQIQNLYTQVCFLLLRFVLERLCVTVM
Conditions: protein: recombinant; tags: N-terminal GST; dsDNA, one strand shown. An outline of the steps:
as §1

The target in the next assay is T4, ETV2 (Homo sapiens, UniProt O00321 1-342).
T4 sequence: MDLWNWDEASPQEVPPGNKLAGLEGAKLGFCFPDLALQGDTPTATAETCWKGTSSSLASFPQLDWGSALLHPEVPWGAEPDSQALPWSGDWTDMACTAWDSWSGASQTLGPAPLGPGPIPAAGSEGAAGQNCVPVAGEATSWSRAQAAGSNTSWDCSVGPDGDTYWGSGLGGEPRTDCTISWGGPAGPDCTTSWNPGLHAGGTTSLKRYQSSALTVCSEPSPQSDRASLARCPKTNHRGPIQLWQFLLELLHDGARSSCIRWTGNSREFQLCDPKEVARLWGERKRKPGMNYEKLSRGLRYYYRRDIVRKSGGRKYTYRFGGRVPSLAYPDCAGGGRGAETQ
Conditions: protein: recombinant; tags: N-terminal GST; dsDNA, one strand shown. The method, boiled down: as §1

The next assay concerns the target T5, ELF3 (Homo sapiens, UniProt P78545 1-371).
T5 sequence: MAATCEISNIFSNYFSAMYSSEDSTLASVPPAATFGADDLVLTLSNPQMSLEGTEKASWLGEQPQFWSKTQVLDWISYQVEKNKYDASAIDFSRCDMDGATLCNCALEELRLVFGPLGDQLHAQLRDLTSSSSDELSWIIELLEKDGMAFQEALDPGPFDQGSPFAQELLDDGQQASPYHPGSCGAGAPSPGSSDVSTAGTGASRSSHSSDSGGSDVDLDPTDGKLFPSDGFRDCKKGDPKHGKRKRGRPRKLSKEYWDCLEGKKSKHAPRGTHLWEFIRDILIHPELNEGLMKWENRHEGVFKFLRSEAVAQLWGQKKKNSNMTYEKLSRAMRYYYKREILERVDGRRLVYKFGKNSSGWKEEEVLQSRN
Conditions: protein: recombinant; tags: N-terminal GST; dsDNA, one strand shown. The method, boiled down:
as §1

In another assay the target is CRX (Homo sapiens, UniProt O43186 1-299). The note with it: protein: recombinant; tags: N-terminal GST; dsDNA, one strand shown. The method, boiled down:
as §1

Another assay concerns the target ETV1 (Homo sapiens, UniProt P50549 1-477). Conditions: protein: recombinant; tags: N-terminal GST; dsDNA, one strand shown. An outline of the steps: as §1
For a further assay, the target named is T6, ERF (Homo sapiens, UniProt P50548 1-548).
T6 sequence: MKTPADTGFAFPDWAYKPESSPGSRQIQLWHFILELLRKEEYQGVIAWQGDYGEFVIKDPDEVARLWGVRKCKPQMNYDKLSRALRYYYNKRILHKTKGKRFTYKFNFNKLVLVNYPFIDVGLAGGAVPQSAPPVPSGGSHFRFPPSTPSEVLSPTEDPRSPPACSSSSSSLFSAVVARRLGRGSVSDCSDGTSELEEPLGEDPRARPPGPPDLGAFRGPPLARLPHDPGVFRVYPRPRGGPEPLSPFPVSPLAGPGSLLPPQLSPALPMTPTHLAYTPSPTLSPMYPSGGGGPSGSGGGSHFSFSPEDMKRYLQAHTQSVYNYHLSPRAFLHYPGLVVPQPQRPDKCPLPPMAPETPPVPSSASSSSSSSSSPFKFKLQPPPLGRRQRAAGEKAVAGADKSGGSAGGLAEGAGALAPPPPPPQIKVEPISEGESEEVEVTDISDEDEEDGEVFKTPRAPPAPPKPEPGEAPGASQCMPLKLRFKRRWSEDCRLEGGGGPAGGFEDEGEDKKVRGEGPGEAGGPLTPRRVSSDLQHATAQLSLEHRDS
The note with it: protein: recombinant; tags: N-terminal GST; dsDNA, one strand shown. An outline of the steps: as §1

The target in a further assay is T7, ETV3L (Homo sapiens, UniProt Q6ZN32 1-361).
T7 sequence: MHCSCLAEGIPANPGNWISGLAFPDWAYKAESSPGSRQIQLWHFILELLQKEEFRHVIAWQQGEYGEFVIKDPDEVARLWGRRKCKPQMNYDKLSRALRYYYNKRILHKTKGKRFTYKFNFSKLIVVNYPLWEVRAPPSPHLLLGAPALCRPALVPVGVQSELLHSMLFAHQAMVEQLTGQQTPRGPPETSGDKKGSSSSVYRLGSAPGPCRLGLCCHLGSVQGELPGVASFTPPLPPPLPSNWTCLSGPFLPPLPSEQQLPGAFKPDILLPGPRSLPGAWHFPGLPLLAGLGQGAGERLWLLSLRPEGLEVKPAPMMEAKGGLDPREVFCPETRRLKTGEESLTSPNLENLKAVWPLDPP
The note with it: protein: recombinant; tags: N-terminal GST; dsDNA, one strand shown. An outline of the steps:
as §1

The next assay concerns the target T8, ETS2 (Homo sapiens, UniProt P15036 1-469).
T8 sequence: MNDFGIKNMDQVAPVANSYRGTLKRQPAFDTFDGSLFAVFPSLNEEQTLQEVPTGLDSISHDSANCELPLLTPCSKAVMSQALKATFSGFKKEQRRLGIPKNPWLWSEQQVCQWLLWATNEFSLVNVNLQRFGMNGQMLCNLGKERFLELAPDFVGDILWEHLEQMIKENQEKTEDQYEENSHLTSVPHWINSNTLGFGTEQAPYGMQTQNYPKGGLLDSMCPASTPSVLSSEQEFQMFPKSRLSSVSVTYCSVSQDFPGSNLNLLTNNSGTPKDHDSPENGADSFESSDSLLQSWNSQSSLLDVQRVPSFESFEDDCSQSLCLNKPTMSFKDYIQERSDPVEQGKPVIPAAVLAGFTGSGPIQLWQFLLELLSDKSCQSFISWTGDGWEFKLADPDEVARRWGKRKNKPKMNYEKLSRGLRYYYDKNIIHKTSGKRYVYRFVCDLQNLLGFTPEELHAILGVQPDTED
The note with it: protein: recombinant; tags: N-terminal GST; dsDNA, one strand shown. An outline of the steps:
as §1

The next assay has as its target T9, SPDEF (Homo sapiens, UniProt O95238 1-335).
T9 sequence: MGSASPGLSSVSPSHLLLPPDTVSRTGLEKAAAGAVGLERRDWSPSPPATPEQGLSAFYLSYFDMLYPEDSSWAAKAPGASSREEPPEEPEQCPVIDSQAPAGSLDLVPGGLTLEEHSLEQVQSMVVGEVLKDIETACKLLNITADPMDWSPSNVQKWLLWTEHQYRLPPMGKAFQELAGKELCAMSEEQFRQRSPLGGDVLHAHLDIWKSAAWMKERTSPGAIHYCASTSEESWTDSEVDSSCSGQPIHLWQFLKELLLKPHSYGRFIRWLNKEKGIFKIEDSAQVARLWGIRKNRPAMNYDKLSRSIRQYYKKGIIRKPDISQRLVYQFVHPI
Conditions: protein: recombinant; tags: N-terminal GST; dsDNA, one strand shown. An outline of the steps:
as §1

A further assay addresses T10, ETV7 (Homo sapiens, UniProt Q9Y603 1-341).
T10 sequence: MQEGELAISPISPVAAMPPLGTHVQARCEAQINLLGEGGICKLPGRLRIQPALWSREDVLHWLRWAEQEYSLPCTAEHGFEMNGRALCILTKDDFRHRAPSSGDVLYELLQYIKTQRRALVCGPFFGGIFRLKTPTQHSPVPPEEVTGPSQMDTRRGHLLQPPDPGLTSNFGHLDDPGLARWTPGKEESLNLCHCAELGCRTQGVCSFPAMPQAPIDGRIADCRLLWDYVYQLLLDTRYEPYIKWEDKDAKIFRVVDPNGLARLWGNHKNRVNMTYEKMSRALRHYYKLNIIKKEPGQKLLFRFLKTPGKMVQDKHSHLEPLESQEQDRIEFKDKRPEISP
Conditions: protein: recombinant; tags: N-terminal GST; dsDNA, one strand shown. An outline of the steps:
as §1

The next assay deals with T11, ELF5 (Homo sapiens, UniProt Q9UKW6-2 1-255).
T11 sequence: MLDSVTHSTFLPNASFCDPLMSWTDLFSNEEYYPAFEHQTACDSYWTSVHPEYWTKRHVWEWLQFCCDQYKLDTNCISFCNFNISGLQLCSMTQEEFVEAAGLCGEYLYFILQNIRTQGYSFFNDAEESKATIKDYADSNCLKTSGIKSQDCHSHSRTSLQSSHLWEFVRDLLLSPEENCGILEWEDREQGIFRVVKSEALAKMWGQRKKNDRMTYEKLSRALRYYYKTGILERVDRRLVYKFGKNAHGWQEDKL
The note with it: protein: recombinant; tags: N-terminal GST; dsDNA, one strand shown. The method, boiled down: as §1

The target of a further assay is T12, ETV3 (Homo sapiens, UniProt P41162-2 1-143).
T12 sequence: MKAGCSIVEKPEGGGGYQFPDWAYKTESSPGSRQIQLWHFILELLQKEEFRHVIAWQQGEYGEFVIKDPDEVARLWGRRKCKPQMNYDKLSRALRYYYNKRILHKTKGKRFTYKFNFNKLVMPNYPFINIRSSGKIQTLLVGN
Conditions: protein: recombinant; tags: N-terminal GST; dsDNA, one strand shown. An outline of the steps: as §1

The next assay addresses ETV6 (Homo sapiens, UniProt P41212 1-452). Conditions: protein: recombinant; tags: N-terminal GST; dsDNA, one strand shown. The method, boiled down:
as §1

Chain of ETV5 (P41161 whole entry): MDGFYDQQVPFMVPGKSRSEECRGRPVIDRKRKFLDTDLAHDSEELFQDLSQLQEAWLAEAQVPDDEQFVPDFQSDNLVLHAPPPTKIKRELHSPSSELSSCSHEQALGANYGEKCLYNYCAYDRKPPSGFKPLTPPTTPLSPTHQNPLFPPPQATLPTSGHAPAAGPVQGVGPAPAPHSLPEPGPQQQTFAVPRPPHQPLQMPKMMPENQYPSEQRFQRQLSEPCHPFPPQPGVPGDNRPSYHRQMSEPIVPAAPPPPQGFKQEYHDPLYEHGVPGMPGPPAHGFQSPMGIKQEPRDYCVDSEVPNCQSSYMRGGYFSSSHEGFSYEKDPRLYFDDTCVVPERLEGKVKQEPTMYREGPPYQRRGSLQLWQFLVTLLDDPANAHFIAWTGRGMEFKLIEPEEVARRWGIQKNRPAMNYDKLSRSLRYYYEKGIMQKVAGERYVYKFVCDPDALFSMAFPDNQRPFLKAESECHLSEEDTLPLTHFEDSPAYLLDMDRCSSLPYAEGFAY
Chain of HSF1 (Q00613 whole entry): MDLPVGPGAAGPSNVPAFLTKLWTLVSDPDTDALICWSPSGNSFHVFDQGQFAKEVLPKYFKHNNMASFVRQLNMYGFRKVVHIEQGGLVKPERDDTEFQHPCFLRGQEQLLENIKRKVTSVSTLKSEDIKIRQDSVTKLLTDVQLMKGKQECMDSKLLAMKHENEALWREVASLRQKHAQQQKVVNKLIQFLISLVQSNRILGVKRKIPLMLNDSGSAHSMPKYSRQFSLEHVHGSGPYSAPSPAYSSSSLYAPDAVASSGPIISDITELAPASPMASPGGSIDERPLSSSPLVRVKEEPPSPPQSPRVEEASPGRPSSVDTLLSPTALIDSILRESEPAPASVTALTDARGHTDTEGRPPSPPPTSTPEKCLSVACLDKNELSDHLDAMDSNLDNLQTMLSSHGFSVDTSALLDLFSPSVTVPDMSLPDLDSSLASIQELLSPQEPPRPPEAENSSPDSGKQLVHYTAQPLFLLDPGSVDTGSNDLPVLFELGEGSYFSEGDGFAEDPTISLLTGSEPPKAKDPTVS
Chain of CRX (O43186 whole entry): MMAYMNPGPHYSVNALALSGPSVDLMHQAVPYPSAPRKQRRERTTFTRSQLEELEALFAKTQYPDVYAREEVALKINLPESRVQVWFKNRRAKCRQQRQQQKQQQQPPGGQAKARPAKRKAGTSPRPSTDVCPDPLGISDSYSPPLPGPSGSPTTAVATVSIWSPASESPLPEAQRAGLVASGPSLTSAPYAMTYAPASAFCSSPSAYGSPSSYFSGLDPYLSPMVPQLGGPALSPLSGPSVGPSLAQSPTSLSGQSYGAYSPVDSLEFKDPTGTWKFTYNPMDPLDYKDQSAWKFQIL
Chain of ETV6 (P41212 whole entry): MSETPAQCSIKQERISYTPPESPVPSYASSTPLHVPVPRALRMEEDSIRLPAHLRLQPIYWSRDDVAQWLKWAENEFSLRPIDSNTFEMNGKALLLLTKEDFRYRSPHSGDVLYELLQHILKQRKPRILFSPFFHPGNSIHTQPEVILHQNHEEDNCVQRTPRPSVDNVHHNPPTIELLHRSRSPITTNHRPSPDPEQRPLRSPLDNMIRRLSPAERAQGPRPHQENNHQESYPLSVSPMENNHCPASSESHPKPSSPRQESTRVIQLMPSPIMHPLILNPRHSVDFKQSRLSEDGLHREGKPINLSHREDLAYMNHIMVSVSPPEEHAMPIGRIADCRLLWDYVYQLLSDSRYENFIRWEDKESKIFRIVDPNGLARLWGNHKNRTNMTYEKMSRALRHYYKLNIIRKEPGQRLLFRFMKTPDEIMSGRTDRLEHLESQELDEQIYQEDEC
Chain of ETV1 (P50549 whole entry): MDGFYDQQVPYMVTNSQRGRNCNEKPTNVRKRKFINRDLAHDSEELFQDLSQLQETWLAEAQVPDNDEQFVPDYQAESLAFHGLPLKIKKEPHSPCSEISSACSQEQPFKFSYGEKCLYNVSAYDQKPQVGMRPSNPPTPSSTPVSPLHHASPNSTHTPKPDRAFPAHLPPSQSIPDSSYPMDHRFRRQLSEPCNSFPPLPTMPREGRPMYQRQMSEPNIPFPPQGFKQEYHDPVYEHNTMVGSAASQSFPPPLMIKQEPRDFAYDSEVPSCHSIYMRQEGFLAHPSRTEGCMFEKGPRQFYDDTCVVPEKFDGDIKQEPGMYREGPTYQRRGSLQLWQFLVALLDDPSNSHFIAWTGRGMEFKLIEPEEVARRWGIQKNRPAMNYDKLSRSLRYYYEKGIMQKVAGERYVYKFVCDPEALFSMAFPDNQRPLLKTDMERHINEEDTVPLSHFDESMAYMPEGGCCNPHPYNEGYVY
Chain of ELF4 (Q99607 whole entry): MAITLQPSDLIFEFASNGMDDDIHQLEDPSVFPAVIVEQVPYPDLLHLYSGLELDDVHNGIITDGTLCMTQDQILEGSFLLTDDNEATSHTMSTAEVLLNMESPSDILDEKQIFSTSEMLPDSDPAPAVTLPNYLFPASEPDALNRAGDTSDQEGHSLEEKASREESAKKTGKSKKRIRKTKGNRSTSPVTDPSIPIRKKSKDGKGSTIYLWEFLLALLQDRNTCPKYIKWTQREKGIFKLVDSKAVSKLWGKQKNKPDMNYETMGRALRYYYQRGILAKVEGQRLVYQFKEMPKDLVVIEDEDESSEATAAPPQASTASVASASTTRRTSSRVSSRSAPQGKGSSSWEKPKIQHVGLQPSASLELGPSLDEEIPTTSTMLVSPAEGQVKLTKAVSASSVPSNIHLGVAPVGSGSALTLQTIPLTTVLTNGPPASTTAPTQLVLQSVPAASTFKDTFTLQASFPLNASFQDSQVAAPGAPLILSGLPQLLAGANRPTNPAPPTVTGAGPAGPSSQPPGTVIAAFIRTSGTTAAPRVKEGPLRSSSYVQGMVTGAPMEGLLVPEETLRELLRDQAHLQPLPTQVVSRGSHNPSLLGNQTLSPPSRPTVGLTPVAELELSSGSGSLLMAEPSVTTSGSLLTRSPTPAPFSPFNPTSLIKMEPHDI

With TATAAA, the binding signal with FEV is 1.16 fold enrichment (6-mer frequency, TF over GST control); with ETV5, 1.18 fold enrichment (6-mer frequency, TF over GST control); in the assay with HSF1 it was 1.47 fold enrichment (6-mer frequency, TF over GST control); with SPIC, 1.26 fold enrichment (6-mer frequency, TF over GST control); in the assay with ELF4, 1.23 fold enrichment (6-mer frequency, TF over GST control); in the assay with ELK4, 1.32 fold enrichment (6-mer frequency, TF over GST control). Further, the binding signal in the assay with ETV2 was 1.2 fold enrichment (6-mer frequency, TF over GST control); with ELF3, 1.33 fold enrichment (6-mer frequency, TF over GST control); in the assay with CRX, 1.85 fold enrichment (6-mer frequency, TF over GST control); in the assay with ETV1 it was 1.16 fold enrichment (6-mer frequency, TF over GST control); with ERF, 1.25 fold enrichment (6-mer frequency, TF over GST control); in the assay with ETV3L it was 1.15 fold enrichment (6-mer frequency, TF over GST control). The binding signal is 1.27 fold enrichment (6-mer frequency, TF over GST control) with ETS2; 1.21 fold enrichment (6-mer frequency, TF over GST control) with SPDEF; 1.12 fold enrichment (6-mer frequency, TF over GST control) with ETV7; 1.24 fold enrichment (6-mer frequency, TF over GST control) with ELF5; 1.24 fold enrichment (6-mer frequency, TF over GST control) in the assay with ETV3; 1.21 fold enrichment (6-mer frequency, TF over GST control) with ETV6.
